This passage reports binding signal results from article PMC7862700, “An all-to-all approach to the identification of sequence-specific readers for epigenetic DNA modifications on cytosine”.

Holding throughout (assay): DAPPL (digital affinity profiling via proximity ligation, sequencing); 10 mM Tris-HCl pH 7.5, 50 mM NaCl, 1 mM DTT, 4% glycerol, room temperature, 30 min; GST-TFs on glutathione beads, 16-mer random dsDNA library, 0.1% formaldehyde crosslink after washing; high values mean tight binding
Conditions in all cases: protein: recombinant; tags: N-terminal GST; dsDNA, one strand shown

The target of one assay is T1, FLI1 (Homo sapiens, UniProt Q01543 1-452).
T1 sequence: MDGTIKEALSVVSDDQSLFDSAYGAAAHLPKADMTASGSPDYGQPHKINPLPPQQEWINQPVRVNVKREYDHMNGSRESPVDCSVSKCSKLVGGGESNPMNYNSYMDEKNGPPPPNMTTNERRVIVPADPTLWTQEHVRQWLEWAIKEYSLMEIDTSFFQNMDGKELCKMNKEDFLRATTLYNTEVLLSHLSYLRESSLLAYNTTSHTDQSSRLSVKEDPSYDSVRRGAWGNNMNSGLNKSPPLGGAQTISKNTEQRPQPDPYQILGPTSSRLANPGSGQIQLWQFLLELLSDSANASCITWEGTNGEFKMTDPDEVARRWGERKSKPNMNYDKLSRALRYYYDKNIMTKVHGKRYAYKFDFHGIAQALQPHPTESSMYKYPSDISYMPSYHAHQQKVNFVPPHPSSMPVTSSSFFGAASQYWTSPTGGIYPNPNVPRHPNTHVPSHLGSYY
The method, boiled down:
(§1)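 Beads coated with glutathione captured GST-fused human transcription factors that had been expressed in yeast, and the factors were then given DNA barcodes and pooled with a tag-only sample. The pools were incubated with 200 nmole of a random double-stranded 16-mer DNA library in Tris/NaCl/DTT/glycerol buffer for 30 min at room temperature, washed, crosslinked with 0.1% formaldehyde and proximity-ligated with BsaI/T4 ligase at 37 °C for 1 h. PCR amplification and Illumina NextSeq500 sequencing came last. Binding signal is each hexamer's read frequency for a factor divided by its frequency for the tag-only sample.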

A further assay addresses T2, ELK1 (Homo sapiens, UniProt P19419 1-428).
T2 sequence: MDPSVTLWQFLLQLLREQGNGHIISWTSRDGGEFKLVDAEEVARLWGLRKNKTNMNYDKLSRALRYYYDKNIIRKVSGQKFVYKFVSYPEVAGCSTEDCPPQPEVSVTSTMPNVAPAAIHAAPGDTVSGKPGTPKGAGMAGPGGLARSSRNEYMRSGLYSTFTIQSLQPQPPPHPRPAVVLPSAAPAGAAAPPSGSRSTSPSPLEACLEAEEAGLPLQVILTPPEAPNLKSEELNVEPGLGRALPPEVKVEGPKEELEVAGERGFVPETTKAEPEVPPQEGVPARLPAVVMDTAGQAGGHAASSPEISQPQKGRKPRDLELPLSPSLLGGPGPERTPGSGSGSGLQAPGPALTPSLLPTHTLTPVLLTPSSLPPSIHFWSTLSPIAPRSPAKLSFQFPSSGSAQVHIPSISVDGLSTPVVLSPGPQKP
The method, boiled down:
as §1

In the next assay the target is T3, GABPA (Homo sapiens, UniProt Q06546 1-454).
T3 sequence: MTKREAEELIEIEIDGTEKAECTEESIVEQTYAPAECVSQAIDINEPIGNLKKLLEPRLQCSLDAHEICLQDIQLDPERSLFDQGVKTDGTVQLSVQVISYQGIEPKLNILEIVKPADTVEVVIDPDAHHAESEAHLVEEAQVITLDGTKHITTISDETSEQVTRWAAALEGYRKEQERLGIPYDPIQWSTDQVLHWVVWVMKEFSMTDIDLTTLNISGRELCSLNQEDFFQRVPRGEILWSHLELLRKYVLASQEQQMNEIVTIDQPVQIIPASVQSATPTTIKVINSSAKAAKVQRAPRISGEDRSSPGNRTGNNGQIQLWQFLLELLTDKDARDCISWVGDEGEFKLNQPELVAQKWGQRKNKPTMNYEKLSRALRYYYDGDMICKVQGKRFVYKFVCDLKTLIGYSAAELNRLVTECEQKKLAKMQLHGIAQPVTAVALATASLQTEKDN
The gist of the method:
as §1

For the next assay, the target named is T4, ERG (Homo sapiens, UniProt P11308 1-479).
T4 sequence: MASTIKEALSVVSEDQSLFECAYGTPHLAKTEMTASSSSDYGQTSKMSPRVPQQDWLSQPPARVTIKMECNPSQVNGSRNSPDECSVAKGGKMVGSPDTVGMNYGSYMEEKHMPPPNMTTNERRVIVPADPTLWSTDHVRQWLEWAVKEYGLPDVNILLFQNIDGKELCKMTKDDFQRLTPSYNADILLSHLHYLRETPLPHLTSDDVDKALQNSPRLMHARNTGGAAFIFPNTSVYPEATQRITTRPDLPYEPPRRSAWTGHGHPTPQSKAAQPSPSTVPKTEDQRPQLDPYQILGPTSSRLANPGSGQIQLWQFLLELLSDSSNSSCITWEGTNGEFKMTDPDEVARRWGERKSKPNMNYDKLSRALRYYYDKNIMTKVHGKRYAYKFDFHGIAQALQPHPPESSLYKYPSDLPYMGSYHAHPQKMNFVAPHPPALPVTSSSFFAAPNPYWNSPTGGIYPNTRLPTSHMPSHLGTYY
The method, boiled down: as §1

In another assay the target is ELF1 (Homo sapiens, UniProt P32519 1-619). The method, boiled down:
as §1

The target in a further assay is T5, EHF (Homo sapiens, UniProt Q9NZC4 1-300).
T5 sequence: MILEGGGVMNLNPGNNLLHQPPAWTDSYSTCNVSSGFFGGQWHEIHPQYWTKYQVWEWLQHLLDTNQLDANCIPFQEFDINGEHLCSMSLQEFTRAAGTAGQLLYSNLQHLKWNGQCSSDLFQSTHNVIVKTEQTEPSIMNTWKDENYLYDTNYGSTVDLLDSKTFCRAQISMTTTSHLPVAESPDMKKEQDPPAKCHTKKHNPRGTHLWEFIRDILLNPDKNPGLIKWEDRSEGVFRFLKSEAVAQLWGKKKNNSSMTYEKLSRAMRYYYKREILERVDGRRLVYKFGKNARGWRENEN
The method, boiled down: as §1

A further assay has as its target SPI1 (Homo sapiens, UniProt P17947 1-270). The gist of the method: as §1
The target in the next assay is T6, ELK3 (Homo sapiens, UniProt P41970 1-407).
T6 sequence: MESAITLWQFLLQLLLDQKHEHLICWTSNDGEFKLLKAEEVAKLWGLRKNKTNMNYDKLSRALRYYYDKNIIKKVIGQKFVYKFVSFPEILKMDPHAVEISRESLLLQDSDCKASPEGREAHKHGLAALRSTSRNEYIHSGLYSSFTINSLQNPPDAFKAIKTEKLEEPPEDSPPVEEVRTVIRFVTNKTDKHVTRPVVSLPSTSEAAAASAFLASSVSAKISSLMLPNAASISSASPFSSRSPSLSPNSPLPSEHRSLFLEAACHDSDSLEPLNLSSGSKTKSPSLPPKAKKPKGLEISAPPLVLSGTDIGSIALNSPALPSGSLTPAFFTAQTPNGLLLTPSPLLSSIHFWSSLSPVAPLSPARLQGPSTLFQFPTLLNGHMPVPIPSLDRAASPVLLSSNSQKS
The method, boiled down:
as §1

A further assay deals with T7, FEV (Homo sapiens, UniProt Q99581 1-238).
T7 sequence: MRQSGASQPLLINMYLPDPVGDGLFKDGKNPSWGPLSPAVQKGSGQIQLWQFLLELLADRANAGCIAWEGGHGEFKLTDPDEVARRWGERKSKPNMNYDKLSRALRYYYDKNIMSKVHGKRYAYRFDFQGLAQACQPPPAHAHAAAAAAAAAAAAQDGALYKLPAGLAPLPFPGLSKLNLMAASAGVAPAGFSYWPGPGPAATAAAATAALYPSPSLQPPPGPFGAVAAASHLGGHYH
The method, boiled down: as §1

The next assay addresses ETV5 (Homo sapiens, UniProt P41161 1-510). The method, boiled down: as §1
Another assay deals with T8, SPIC (Homo sapiens, UniProt Q8N5J4 1-248).
T8 sequence: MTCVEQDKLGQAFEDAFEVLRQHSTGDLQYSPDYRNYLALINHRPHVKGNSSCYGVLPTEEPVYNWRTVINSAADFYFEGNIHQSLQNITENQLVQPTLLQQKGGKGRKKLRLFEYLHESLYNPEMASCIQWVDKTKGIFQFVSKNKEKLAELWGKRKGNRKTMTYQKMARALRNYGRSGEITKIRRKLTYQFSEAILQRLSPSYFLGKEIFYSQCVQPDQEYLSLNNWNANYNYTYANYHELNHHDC
The method, boiled down: as §1

The next assay addresses ELF4 (Homo sapiens, UniProt Q99607 1-663). The gist of the method: as §1
The target in a further assay is T9, ELK4 (Homo sapiens, UniProt P28324-2 1-405).
T9 sequence: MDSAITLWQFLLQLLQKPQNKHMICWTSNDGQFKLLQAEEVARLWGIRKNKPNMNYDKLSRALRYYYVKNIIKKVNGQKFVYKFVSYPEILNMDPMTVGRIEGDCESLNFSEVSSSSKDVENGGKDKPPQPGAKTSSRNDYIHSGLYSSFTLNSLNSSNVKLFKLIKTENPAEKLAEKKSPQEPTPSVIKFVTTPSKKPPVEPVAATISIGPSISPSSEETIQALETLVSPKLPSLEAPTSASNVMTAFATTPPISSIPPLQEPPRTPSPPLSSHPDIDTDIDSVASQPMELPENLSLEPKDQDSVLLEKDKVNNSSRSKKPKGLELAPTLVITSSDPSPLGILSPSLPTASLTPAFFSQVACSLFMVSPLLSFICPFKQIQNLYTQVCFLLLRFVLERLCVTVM
The gist of the method:
as §1

In another assay the target is T10, ETV2 (Homo sapiens, UniProt O00321 1-342).
T10 sequence: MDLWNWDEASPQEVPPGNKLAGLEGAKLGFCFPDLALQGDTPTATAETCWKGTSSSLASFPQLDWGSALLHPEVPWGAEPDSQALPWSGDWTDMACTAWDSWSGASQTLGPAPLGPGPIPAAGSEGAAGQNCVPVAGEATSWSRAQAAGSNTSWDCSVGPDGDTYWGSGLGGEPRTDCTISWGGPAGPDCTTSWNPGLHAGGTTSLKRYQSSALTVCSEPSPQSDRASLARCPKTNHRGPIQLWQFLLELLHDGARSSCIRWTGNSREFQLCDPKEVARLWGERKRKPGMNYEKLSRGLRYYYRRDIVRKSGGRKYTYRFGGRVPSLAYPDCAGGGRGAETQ
The gist of the method: as §1

A further assay concerns the target T11, ELF3 (Homo sapiens, UniProt P78545 1-371).
T11 sequence: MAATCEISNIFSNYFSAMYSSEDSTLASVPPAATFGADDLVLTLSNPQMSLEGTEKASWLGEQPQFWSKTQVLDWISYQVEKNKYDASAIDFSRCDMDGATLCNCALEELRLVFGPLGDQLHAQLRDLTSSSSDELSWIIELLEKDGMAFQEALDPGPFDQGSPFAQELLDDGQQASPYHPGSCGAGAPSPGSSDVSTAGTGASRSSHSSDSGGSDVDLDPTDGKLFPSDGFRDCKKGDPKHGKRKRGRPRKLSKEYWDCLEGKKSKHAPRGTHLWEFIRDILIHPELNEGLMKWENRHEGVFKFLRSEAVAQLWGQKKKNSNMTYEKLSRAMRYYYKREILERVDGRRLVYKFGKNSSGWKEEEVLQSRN
The method, boiled down:
as §1

For another assay, the target named is ETV1 (Homo sapiens, UniProt P50549 1-477). The method, boiled down: as §1
ETV1, sequence (P50549 whole entry): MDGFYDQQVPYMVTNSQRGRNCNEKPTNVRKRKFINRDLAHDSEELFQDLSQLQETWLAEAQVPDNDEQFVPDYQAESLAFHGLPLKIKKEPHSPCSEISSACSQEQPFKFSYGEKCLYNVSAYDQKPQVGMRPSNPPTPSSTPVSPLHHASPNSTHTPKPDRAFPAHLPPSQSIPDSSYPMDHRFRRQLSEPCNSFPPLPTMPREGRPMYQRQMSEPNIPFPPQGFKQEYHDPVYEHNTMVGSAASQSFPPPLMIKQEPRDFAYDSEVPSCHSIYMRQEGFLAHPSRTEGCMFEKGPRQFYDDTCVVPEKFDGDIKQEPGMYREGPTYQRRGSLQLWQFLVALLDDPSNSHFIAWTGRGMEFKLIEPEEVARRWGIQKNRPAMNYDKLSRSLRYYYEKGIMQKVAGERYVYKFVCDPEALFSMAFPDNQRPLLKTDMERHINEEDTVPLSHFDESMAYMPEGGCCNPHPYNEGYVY

ELF1, sequence (P32519 whole entry): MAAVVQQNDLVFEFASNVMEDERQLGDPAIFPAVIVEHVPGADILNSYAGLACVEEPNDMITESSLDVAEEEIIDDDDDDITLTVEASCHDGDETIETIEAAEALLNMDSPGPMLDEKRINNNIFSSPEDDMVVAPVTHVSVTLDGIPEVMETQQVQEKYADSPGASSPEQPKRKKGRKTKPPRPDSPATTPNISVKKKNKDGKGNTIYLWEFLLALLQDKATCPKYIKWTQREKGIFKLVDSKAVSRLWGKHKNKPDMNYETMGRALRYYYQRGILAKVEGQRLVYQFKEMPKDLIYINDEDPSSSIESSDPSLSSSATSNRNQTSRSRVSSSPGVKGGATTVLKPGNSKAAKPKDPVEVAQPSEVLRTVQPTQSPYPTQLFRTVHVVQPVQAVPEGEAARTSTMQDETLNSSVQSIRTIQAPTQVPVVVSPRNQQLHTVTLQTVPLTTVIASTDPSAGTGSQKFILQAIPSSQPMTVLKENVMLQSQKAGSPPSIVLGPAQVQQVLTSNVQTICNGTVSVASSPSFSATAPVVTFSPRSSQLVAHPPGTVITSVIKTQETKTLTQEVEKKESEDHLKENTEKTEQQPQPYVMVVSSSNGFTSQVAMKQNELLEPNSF
ELF4, sequence (Q99607 whole entry): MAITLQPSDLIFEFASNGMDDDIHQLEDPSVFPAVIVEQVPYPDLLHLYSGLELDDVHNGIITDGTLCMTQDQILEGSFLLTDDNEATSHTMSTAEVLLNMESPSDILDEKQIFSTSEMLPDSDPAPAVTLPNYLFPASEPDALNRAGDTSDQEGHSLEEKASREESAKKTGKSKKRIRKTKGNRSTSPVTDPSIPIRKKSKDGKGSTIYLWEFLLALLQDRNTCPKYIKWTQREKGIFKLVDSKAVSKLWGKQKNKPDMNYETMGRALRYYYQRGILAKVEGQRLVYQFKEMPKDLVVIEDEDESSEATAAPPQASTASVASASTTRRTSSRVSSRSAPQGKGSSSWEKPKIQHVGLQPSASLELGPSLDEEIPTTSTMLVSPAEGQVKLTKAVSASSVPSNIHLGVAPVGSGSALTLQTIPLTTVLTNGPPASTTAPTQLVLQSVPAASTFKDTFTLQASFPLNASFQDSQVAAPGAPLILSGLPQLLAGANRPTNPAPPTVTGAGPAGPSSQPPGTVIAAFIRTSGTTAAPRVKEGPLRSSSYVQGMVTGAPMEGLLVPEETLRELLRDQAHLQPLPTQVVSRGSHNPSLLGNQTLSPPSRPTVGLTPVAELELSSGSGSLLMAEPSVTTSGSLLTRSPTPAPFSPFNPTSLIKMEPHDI
ETV5, sequence (P41161 whole entry): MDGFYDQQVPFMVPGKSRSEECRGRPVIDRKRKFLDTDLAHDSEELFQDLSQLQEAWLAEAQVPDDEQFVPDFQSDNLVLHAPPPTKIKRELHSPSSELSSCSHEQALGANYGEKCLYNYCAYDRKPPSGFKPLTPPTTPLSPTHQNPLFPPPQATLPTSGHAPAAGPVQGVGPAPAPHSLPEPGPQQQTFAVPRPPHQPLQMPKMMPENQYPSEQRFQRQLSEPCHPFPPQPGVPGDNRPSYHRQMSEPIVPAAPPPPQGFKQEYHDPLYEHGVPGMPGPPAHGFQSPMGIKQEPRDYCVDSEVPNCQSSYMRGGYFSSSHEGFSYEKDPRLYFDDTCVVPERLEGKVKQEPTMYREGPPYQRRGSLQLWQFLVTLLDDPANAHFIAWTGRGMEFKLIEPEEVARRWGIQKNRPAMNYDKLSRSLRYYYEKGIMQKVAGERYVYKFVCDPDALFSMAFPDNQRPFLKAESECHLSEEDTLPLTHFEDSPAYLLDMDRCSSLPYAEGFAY

Turning to GATAGC, the binding signal with FLI1 is 1.11 fold enrichment (6-mer frequency, TF over GST control); in the assay with ELK1, 1.1 fold enrichment (6-mer frequency, TF over GST control); with GABPA it was 1.13 fold enrichment (6-mer frequency, TF over GST control); with ERG, 1.02 fold enrichment (6-mer frequency, TF over GST control); with ELF1, 1.02 fold enrichment (6-mer frequency, TF over GST control); with EHF, 1.1 fold enrichment (6-mer frequency, TF over GST control). The binding signal was 1.05 fold enrichment (6-mer frequency, TF over GST control) with SPI1; 1.1 fold enrichment (6-mer frequency, TF over GST control) with ELK3; 1.07 fold enrichment (6-mer frequency, TF over GST control) with FEV; 1.04 fold enrichment (6-mer frequency, TF over GST control) with ETV5; 1.07 fold enrichment (6-mer frequency, TF over GST control) with SPIC; 1.06 fold enrichment (6-mer frequency, TF over GST control) with ELF4. The binding signal with ELK4 was 1.03 fold enrichment (6-mer frequency, TF over GST control); with ETV2, 1.18 fold enrichment (6-mer frequency, TF over GST control); with ELF3, 1.08 fold enrichment (6-mer frequency, TF over GST control); in the assay with ETV1, 1.02 fold enrichment (6-mer frequency, TF over GST control).
